The text below walks through data of PubChem BioAssay (NCATS).

The structures appear in SMILES notation. Records with an inconclusive call do not appear. The source made the active and inactive calls. The call rests on the fitted dose curve; in most records, active means well fitted curve in the direction sought with a large enough effect; inconclusive means small, poorly fitted or top-dose-only effect, or another doubt; inactive means no such curve, though single readings can be large; an effect the other way counts as inactive or inconclusive.

Sequence of Protein phosphatase 1D (Homo sapiens) (O15297 whole entry, looked up): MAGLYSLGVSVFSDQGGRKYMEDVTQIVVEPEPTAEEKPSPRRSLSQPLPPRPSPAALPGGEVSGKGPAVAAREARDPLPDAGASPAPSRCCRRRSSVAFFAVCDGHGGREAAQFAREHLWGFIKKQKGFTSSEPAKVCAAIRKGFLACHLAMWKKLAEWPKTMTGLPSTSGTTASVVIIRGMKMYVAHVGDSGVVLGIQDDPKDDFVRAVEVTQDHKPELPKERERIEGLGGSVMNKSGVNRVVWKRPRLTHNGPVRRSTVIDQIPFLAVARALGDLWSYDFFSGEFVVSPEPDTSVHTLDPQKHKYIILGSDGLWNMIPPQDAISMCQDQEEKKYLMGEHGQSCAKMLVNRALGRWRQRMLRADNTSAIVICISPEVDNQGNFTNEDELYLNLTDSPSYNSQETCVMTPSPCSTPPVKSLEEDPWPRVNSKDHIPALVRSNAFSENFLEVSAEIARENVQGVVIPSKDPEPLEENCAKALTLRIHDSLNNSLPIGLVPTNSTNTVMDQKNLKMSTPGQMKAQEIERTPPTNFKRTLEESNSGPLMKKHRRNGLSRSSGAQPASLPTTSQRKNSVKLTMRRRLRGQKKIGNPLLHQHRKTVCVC

In one assay the target is Protein phosphatase 1D (Homo sapiens) (UniProt O15297). Put plainly: Rhodamine-PBP qHTS Assay for Modulators of WT P53-Induced Phosphatase 1 (WIP1) (AID 1347425). The note with it: recombinant WIP1, Rhodamine-PBP phosphate fluorescence, real-time; series mostly up to 57.5 µM. The method, boiled down:
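5 nM WIP1 + 10 uM Rh-PBP, 50 mM Tris pH 7.5, 30 mM MgCl2, 1 mM TCEP, 0.1 mM EGTA, BSA; cpds pinned, 1 hr RT; + 10 uM phosphopeptide; fluorescence 1-min reads x 11 min; delta = f1 - f0.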
On the technique in general: qHTS replaces the single test concentration by a dilution series.
For `COc1cc(O)c(C(=O)c2ccccc2)cc1S(=O)(=O)O`, the outcome was inactive. The same measure, in the same setting: the result for `CC(=O)Nc1ccc(S(=O)(=O)Nc2ccc([N+](=O)[O-])cc2)cc1` reads “inactive”. On the same count and under the same terms, the result for `CC(=O)Nc1ncc([N+](=O)[O-])s1` reads “inactive”. Take `NS(=O)(=O)Cc1noc2ccccc12`: the outcome was inactive. Turning to `O=C(O)C(Cc1cc(I)c(O)c(I)c1)c1ccccc1` (configuration not stated), the outcome was inactive. Still for that read-out and setting: the entry for `CN1CCc2cccc3c2[C@H]1Cc1ccc(O)c(O)c1-3` is “inactive”.

Test system in the next assay: not listed separately
Put plainly: Primary qHTS for inhibitors of La Crosse Virus (LACV) - induced cell death in SH-SY5Y cells (AID 1508616).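 Further: top concentration of the series differs between compounds; higher means more rescue of cells from virus-induced death.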 The note with it: SH-SY5Y LACV cytopathicity rescue, ATP luminescence, 6 d; series mostly up to 4.29 µM. The method, boiled down: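 SH-SY5Y, 6000 cells/well; cpd via pin tool in DMSO; LACV 0.01 MOI; 6 d 37C 5% CO2; ATPLite, 5 min RT; luminescence normalized to ±virus DMSO controls.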
Take `COc1cc(C)nc(-n2nc(C)cc2OC)n1`: the result was inactive. On the same count and under the same terms, the result for `Cc1cc(CC(=O)O)c(C)n1-c1ccc(Cl)cc1` reads “inactive”; that for `CC(C)=CCOc1ccc(/C=C/C(=O)c2ccc(OCC=C(C)C)cc2OCC(=O)O)cc1`, “inactive”.

For `CCCCCCCCCCCCOCCOCCOCCOCCOCCOCCOCCOCCOCCO`, the call was inactive. On the same count and under the same terms, the result for `N#C/C(=C1\SCC(c2ccccc2Cl)S1)n1ccnc1` (configuration not stated) reads “inactive”; that for `O=C(NC1CCN(CCc2c[nH]c3ccccc23)CC1)c1ccccc1`, “inactive”. Regarding `Cn1c(=O)c2[nH]c(Br)nc2n(C)c1=O`, the compound was classed as inactive. As for `O=S(c1cc(Cl)cc(Cl)c1O)c1cc(Cl)cc(Cl)c1O`, the outcome was inactive. On the same count and under the same terms, the result for `COc1cc(O)c(C(=O)c2ccccc2)cc1S(=O)(=O)O` reads “inactive”. Still for that read-out and setting: the result for `Cc1cccc(C)c1NC(=O)CN1CCCC1` reads “inactive”; that for `CCC(C(=O)OCCOCCN(CC)CC)c1ccccc1` (configuration not stated), “inactive”; that for `CCCN(CCC)S(=O)(=O)c1ccc(C(=O)O)cc1`, “inactive”. On the same count and under the same terms, the result for `Cc1cccc(C)c1NC(=O)c1ccccc1C(=O)O` reads “inactive”; that for `O=C(Nc1ccccc1)OCC(CN1CCCCC1)OC(=O)Nc1ccccc1` (configuration not stated), “inactive”; that for `COc1cc(C(=O)NCc2ccc(OCCN(C)C)cc2)cc(OC)c1OC`, “inactive”. On to `CCC(Cc1c(I)cc(I)c(N)c1I)C(=O)O` (configuration not stated), for which the result was inactive. The same measure, in the same setting: the result for `CCC1Nc2cc(Cl)c(S(N)(=O)=O)cc2S(=O)(=O)N1` (configuration not stated) reads “inactive”; that for `CCc1nn(CCCN2CCN(c3cccc(Cl)c3)CC2)c(=O)n1CCOc1ccccc1`, “inactive”; that for `CC(=O)Nc1ccc(S(=O)(=O)Nc2ccc([N+](=O)[O-])cc2)cc1`, “inactive”. For `Nc1ccc(S(=O)(=O)Nc2cnc3ccccc3n2)cc1`, the compound was called inactive. Same read-out and setting: the entry for `CCC(CC)(CC(=O)Nc1cccc(/C=C/c2nc(C3CCC3)cs2)c1)C(=O)O` is “inactive”; for `COC(=O)C(c1ccccc1Cl)N1CCc2sccc2C1` (configuration not stated) it is “inactive”; for `CC(=O)Nc1ncc([N+](=O)[O-])s1` it is “inactive”.

Regarding `NS(=O)(=O)Cc1noc2ccccc12`, the result was inactive. The same measure, in the same setting: the entry for `Cc1cccc(C)c1NC(=O)CN1CCCCCC1` is “inactive”; for `O=C(O)C(Cc1cc(I)c(O)c(I)c1)c1ccccc1` (configuration not stated) it is “inactive”. On the same count and under the same terms, the result for `NS(=O)(=O)c1cc2c(cc1Cl)NC(CC1CCCC1)NS2(=O)=O` (configuration not stated) reads “inactive”. On the same count and under the same terms, the result for `CN1CCc2cccc3c2[C@H]1Cc1ccc(O)c(O)c1-3` reads “inactive”; that for `COc1cc(NS(=O)(=O)c2ccc(N)cc2)ncn1`, “inactive”; that for `NC(=O)n1c(O)c(C(=O)c2cccs2)c2cc(Cl)ccc21`, “inactive”. Take `C/C=C/c1ccc(O)c(OC)c1`: the outcome was inactive.

In the case of `C[C@@H](O)[C@H]1C(=O)N2C(C(=O)O)=C(S[C@@H]3CN[C@H](CNS(N)(=O)=O)C3)[C@H](C)[C@H]12`, the call was inactive.

As for `NC(=O)c1ccccc1O`, the compound was classed as inactive. Still for that read-out and setting: the result for `O=C(CCN1CCN2CCCC2C1)N1c2ccccc2Sc2ccc(Cl)cc21` (configuration not stated) reads “inactive”.

For `O=C(O)C1(C(=O)O)CCC1.[NH2-].[NH2-].[Pt+2]`, the compound was called inactive. On the same count and under the same terms, the result for `CCNC(=O)NCc1cccc(Cl)c1` reads “inactive”.
